The structures appear in SMILES notation. Values joined by “and” are separate entries in the source; they are usually repeats but may differ in a detail not shown here. Equal values may be shown once. Results filed as inconclusive are left out. Some structures have more than one record in an assay (separate samples or runs), and their calls can disagree. Active and inactive are the calls of the source. Unless noted, calls follow the shape of the dose curve; as a rule, active = well fitted curve in the direction sought with a large enough effect; inconclusive = small, poorly fitted or top-dose-only effect, or another doubt; inactive = no such curve, though single readings can be large; an effect the other way counts as inactive or inconclusive.

Results on 38 compounds are retold here after PubChem BioAssay (NCATS).

Assay [1] deals with Aldehyde dehydrogenase, mitochondrial (Homo sapiens) (UniProt P05091). Put plainly: qHTS for Inhibitors of the Aldehyde Dehydrogenase Family (ALDH2) Confirmatory screens (AID 2061303; active = well fitted inhibition curve with a large enough effect; title and protocol of this record describe different tests; also: nearly all actives have a fitted effect of over 45% in size; also: potency is read from the fitted curve at half-maximal effect). The note with it: ALDH inhibition qHTS; series mostly up to 45.4 µM.
A short description of assay [2]: qHTS for Inhibitors of the Aldehyde Dehydrogenase Family (ALDH1A2, ALDH1A3, ALDH2, ALDH3A1) (AID 2061307). Also: nearly all actives have a fitted effect of over 50% in size. As to Potency: test system not described further here; potency is read from the fitted curve at half-maximal effect. The following applies: ALDH inhibition qHTS; series mostly up to 50.3 µM. (In general: qHTS replaces the single test concentration by a dilution series.)
The target in assay [3] is Aldehyde dehydrogenase, mitochondrial (Homo sapiens) (UniProt P05091). Put plainly: qHTS for Inhibitors of the Aldehyde Dehydrogenase Family (ALDH2) Primary screen (AID 2061308). Also: nearly all actives have a fitted effect of over 55% in size. Also: potency is read from the fitted curve at half-maximal effect. The following applies: ALDH2 enzyme inhibition qHTS, 1536-well; series mostly up to 56 µM.
Assay [4] deals with Retinaldehyde dehydrogenase 3 (Homo sapiens) (UniProt P47895). Description: qHTS for Inhibitors of the Aldehyde Dehydrogenase Family (ALDH1A3) Confirmatory screens (AID 2061311). Also: nearly all actives have a fitted effect of over 60% in size. Also: potency is read from the fitted curve at half-maximal effect. The following applies: ALDH inhibition qHTS; series mostly up to 46 µM.
Assay [5] has the same target. Put plainly: qHTS for Inhibitors of the Aldehyde Dehydrogenase Family (ALDH1A3) Validation screen (AID 2061312). Also: nearly all actives have a fitted effect of over 45% in size. Also: potency is read from the fitted curve at half-maximal effect. The note with it: ALDH1A3 enzyme inhibition qHTS validation, fluorescence; series mostly up to 84.7 µM.
The target in assay [6] is Retinal dehydrogenase 2 (Homo sapiens) (UniProt O94788). Description: qHTS for Inhibitors of the Aldehyde Dehydrogenase Family (ALDH1A2) Confirmation screens (AID 2061314). Also: nearly all actives have a fitted effect of over 65% in size. Also: potency is read from the fitted curve at half-maximal effect. The following applies: ALDH1A2 enzyme inhibition qHTS confirmation; series mostly up to 45.9 µM.
Assay [7] deals with Retinaldehyde dehydrogenase 3 (Homo sapiens) (UniProt P47895). Put plainly: qHTS for Inhibitors of the Aldehyde Dehydrogenase Family (ALDH1A3) Primary screen (AID 2061315).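 Also: plate controls were DMSO vehicle for no effect and reference inhibitor for full effect.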 The following applies: ALDH inhibition qHTS; series mostly up to 56 µM.
Assay [8] concerns the target Aldehyde dehydrogenase 1A1 (Homo sapiens) (UniProt P00352). Put plainly: qHTS for Inhibitors of the Aldehyde Dehydrogenase Family (ALDH1A1) Confirmatory screens (AID 2061316). Also: nearly all actives have a fitted effect of over 65% in size. Also: potency is read from the fitted curve at half-maximal effect. The following applies: ALDH inhibition qHTS; series mostly up to 47.3 µM.
The nature of assay [9]: BET inhibitor-based combinations targeting novel dependencies in MECOM-rearranged (r) AML: SET-2 cell line (AID 2202231).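 Also: plate controls were DMSO treated cells for no effect and wells without cells for full effect; nearly all actives have a fitted effect of over 35% in size.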 The following applies: SET-2 AML cells viability, CellTiter-Glo luminescence, 48 h; viability: stronger effect = lower value, concentration not given here. The procedure, abridged: (§1)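 Cells were plated at 500 per well and exposed to an 11-point dose series of each drug for 48 hr. Viability was measured by CellTiter-Glo luminescence, normalized to DMSO and empty-well controls, and summarized as AUC and per-cell-line Z-AUC.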
(ATP-based viability assays read luminescence as a measure of living cells.)

The nature of assay [10]: BET inhibitor-based combinations targeting novel dependencies in MECOM-rearranged (r) AML: OCI-AML3 cell line (AID 2202232). Also: potency is read from the fitted curve at half-maximal effect; nearly all actives have a fitted effect of over 35% in size. The note with it: CellTiter-Glo luminescence, 48 h; Potency: OCI-AML3 viability; series mostly up to 46 µM. The gist of the method:
as §1

A short description of assay [11]: BET inhibitor-based combinations targeting novel dependencies in MECOM-rearranged (r) AML: MV-4-11 cell line (AID 2202233). Also: potency is read from the fitted curve at half-maximal effect; nearly all actives have a fitted effect of over 45% in size. The note with it: MV-4-11 AML viability, CellTiter-Glo luminescence, 48 h; series mostly up to 46 µM. The procedure, abridged:
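Activity is given as area under the curve and as Z-AUC, mean-centred within each cell line. It comes from 11-point dose curves normalized to DMSO and empty wells. CellTiter-Glo luminescence was read after 48 hr drug exposure of 500 cells/well.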

Regarding `COc1cccc(CNC(=O)C2c3ccccc3CC(=O)N2C(C)C)c1` (centres undefined), the Potency result in assay [1] was “inactive”.
Take `CC(C)NC(=O)Cc1csc2nc(-c3ccccc3)cn12`: the Potency result in assay [1] is “inactive”.
Consider `CC(C)C(=O)Nc1ccc(C2(C(=O)N3CCN(c4ccccc4)CC3)CCCCC2)cc1`, for which, in assay [1], the Potency entry was “inactive”.
Same read-out and setting: as for `Cc1ccc(CNC(=O)c2ccc(-c3ccc(N4CCCCC4)nc3)cc2)o1`, the entry is “inactive”; as for `NC(=O)[C@H](CC1CCCCC1)NC(=O)[C@H]1CN(C(=O)c2cccc(F)c2)CCN1C(=O)C1CCNCC1`, “inactive”; as for `O=C([C@H]1C[C@H](Oc2ccccc2)CN1S(=O)(=O)c1ccc(F)cc1)N1CCOCC1`, “inactive”.
The same measure, in the same setting: the same measure for `COCCC1(NC(=O)c2ccccc2)CCN(S(=O)(=O)c2ccc(C#N)cc2)CC1`: “inactive”.
Turning to `Cc1cc2occ(CN(C)CCN(C)Cc3cn(-c4cccc(C(F)(F)F)c4)c4ccccc34)c(=O)c2cc1C`, the Potency result in [1], in assay [2], in assay [3], in assay [4], in [5] and in assay [6] was “inactive” throughout. Further, the Potency result in assay [7] is “inactive”. The Potency in assay [8] is 10100 nM (active).
In the case of `OCc1cccc(-c2ccc3ncc(Nc4cccnc4)n3n2)c1`, in assay [1], the Potency entry is “inactive”.
With `CCN1CCN(c2ccc(Nc3ccc(-c4ccc(C(N)=O)cc4)n4ncnc34)cc2)CC1`, the Potency result in [1], in assay [2] and in [3] was “inactive” each time.
`COc1nc2ccc(Br)cc2cc1[C@@H](c1ccccc1)[C@@](O)(CCN(C)C)c1cccc2ccccc12`: the Potency in assay [1] was 1.27 µM (active); in assay [2], 0.896 µM (active); in [3], 708 nM (active); in [4] it was 8.96 µM (active); in [5] it was 1.26 µM (active); in assay [6], 1.79 µM (active). Also, the Potency in assay [8] was 142 nM (active).
As for `CC(C)C[C@H]1C(=O)N2CCC[C@H]2[C@]2(O)O[C@](NC(=O)[C@@H]3C=C4c5cccc6[nH]c(Br)c(c56)C[C@H]4N(C)C3)(C(C)C)C(=O)N12`, the Potency entry in assay [1] and in assay [2] was “inactive” each time.
Consider `CCCC(=O)Nc1cccc(-c2cn3c(C)csc3n2)c1`, for which, in assay [1], the Potency entry was “inactive”.
On to `C[C@H]1CO[C@@H]2Cn3cc(C(=O)NCc4ccc(F)cc4F)c(=O)c(O)c3C(=O)N12`, for which the Potency entry in assay [1], in assay [2], in [3], in assay [4], in assay [5] and in assay [6] was “inactive” throughout. The Potency result in assay [7] and in assay [8] was “inactive” in each case.
On to `COc1ccc(CC(=O)NCCNC(=O)c2ccc(-c3cccc(C(F)(F)F)c3)cc2)cc1`, for which, in assay [1], the Potency result is “inactive”.
On the same count and under the same terms, the same measure for `CCc1nnc(NC(=O)c2nc(SCc3ccc(F)cc3)ncc2Cl)s1`: “inactive”.
As to `CCN(CC)S(=O)(=O)c1ccc2c(c1)N(CC(=O)Nc1ccc(OC)cc1)C(=O)CS2`, the Potency entry in assay [1] is “inactive”.
Still for that read-out and setting: the same measure for `Cc1nc2c(c(NCCc3nc(C)c(Cl)s3)n1)CCNCC2`: “inactive”.
As for `COc1ccc(O)c(C2Nc3ccccc3C(=O)N2Cc2ccccc2)c1` (centres undefined), the Potency result in [1] and in [3] was “inactive” in each case. In addition, in [2], the Potency is 12.7 µM (active).
Regarding `CCOc1ccc(NC(=O)c2nnn(-c3ccc(F)c(Cl)c3)c2C)cc1`, the Potency entry in [1] is “inactive”.
With `CCN1CCN(C(=O)N[C@@H](C(=O)N[C@@H]2C(=O)N3[C@@H]2SC(C)(C)[C@@H]3C(=O)O)c2ccccc2)C(=O)C1=O`, the Potency result in [1], in [2], in assay [3], in [4], in assay [5] and in assay [6] was “inactive” in each case. Further, the Potency result in [7] and in assay [8] was “inactive” in each case.
On to `O=C(Nc1ccccc1Cl)c1cnc2ccc(C3CCNCC3)cn12`, for which the Potency entry in assay [1], in assay [2], in assay [3], in assay [4], in assay [5] and in assay [6] was “inactive” in each case. Also, in [7], the Potency result was “inactive”.
Regarding `CCn1ccnc1CN(C)c1nccc(-c2ccc(C)nc2C)n1`, the Potency result in [1] is “inactive”.
As for `Cc1ccc(-c2cnc(N3CCC(C(N)=O)CC3)s2)cc1`, the Potency in [1] is 25.1 µM (active); in assay [2], 10.1 µM (active). Besides, the Potency result in assay [3] was “inactive”.
Turning to `CCN(CC)S(=O)(=O)c1ccc2c(c1)N(CC(=O)NCCCN1CCN(c3ccc(OC)cc3)CC1)C(=O)CO2`, the Potency result in [1] was “inactive”.
For the compound `CCc1c(C)sc(NC(=O)c2cc(-c3ccc(OC)cc3)on2)c1C#N`, the Potency result in [1] was “inactive”.
Take `Cc1ccc(CNS(=O)(=O)c2ccc(-c3cc(C(F)(F)F)on3)s2)cc1`: the Potency result in assay [1] is “inactive”.
What is called viability is the share of living cells, or the viability signal relative to a control. `O=C(CCN1CCN(C(=O)OCc2cc(Cl)cc(Cl)c2)CC1)c1ccc2[nH]c(=O)oc2c1`: the Potency was 283 nM (active) and 5.62 µM (active) in assay [1]; 0.201 µM (active) in assay [2]; 158 nM (active) in assay [3]; 1.42 µM (active) in [4]; 252 nM (active) and inactive in assay [6]; 252 nM (active) in assay [8]. Further, the Potency in assay [10] was 18.6 µM (active); in assay [11], 26.3 µM (active). For the same compound, the Potency result in [5] and in assay [7] was “inactive” throughout. The viability in assay [9] is 95.2% (inactive).
Take `CN(Cc1ccc(F)cc1)c1ccc2ncc(Nc3ccc4c(c3)OCO4)n2n1`: the Potency in assay [1] was 22.4 µM (active).
With `O=C1C(=O)N(C2CCN(C(=O)c3ccc(F)cc3)CC2)CCN1Cc1ccc(F)cc1`, the Potency entry in assay [1] was “inactive”.
Same read-out and setting: the same measure for `FC(F)(F)c1ccnc(-c2cc(NCc3ccccn3)nc3[nH]ccc23)c1`: “inactive”; for `CN(CC(=O)Nc1cccc(F)c1)S(=O)(=O)c1ccc2c(c1)n(C)c(=O)c(=O)n2C`: “inactive”.
With `CCN1C(=O)c2ccccc2S(=O)c2ccc(C(=O)N3CCN(c4ccccc4)CC3)cc21` (centres undefined), in assay [1], the Potency entry is “inactive”.
With `CCC(C)NC(=O)c1ccc(-c2cccc(C#N)c2)o1` (centres undefined), the Potency entry in assay [1] is “inactive”.
As for `Cc1nn(CC(=O)N[C@H](C)c2ccccc2)c(=O)n1-c1ccc2c(c1)OCO2`, in assay [1], the Potency result is “inactive”.
`CN(Cc1ccc(-c2ccccc2)cc1)[S+](=O)([O-])c1cccc(C(F)(F)F)c1`: in [1], the Potency entry was “inactive”.
For the compound `CCN1CCN(C(=O)CNC(=O)c2cccc(-c3ccsc3)c2)CC1`, the Potency result in assay [1] was “inactive”.
As for `O=C(NCc1cccs1)c1nc(-c2ccc(F)cc2)c2ccccn12`, the Potency entry in assay [1] and in [2] was “inactive” in each case.
